# Measurements reported in PubChem BioAssay (NCI).
# The panel holds about 83,000 compounds, 20% with a hit somewhere; the sample as a whole holds those more often.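 The test compound was applied at a single concentration to cells in 96-well plates for 48 hours, and percent growth was recorded.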 Unmarked numbers belong to inactive results. Active and inactive are the calls of the source.
# Tested on: CCRF-CEM leukemia
# Test: NCI-60 one-dose screen, 48 h (100 = growth as untreated, 0 = no growth, -100 = all killed)
# Details: 10 µM
# Description: Growth inhibition of the CCRF-CEM human tumor cell line is measured as a screen for anti-cancer activity. Cells are grown in 96 well plates and exposed to the test compound for 48 hours. Compounds are tested at a single concentration, which is 10^-5 M for most compounds. The reported endpoint is percent growth (GI% or GIPRCNT), where numbers from 0 - 100% represent growth inhibition, and numbers from -100% - 0 represent cell death. For example, a value of 40 represents 60% growth inhibition. A value of 0 means no net growth occurred over the course of the experiment. A value of -40 indicates 40% of cells at the beginning of the experiment died by the end of the experiment. A value of -100 means all cells are dead at the end of the experiment.
# NCI-60 Human Tumor Cell Lines Screen was performed using the standard one-dose NCI protocol, which is described in more detail at https://dtp.cancer.gov/discovery_development/nci-60/default.htm.
# Compounds with GIPRCNT values below 10 were considered active. Activity score was based on GIPRCNT using the following formula: […]
# Score is 0 for GIPRCNT values of 100 or above, 50 for GIPRCNT values of 0, and 100 for GIPRCNT values of -100.
row,SMILES,growth
1,COc1ccc(C(=O)N2N=C(c3ccc(Br)cc3)CC2c2cn(-c3ccccc3)nc2-c2ccccc2)cc1 (stereo not given),67.9%
2,COc1ccc(/C(=C(\c2ccccc2)[N+](=O)[O-])c2ccc(OCCN3CCCC3)cc2)cc1,67.6%
3,CC[n+]1c(C)ccc2cc(C)ccc21,98%
4,O=C1/C(=N\c2cc(=O)[nH]n2S(=O)(=O)c2ccccc2)Nc2ccccc21,98.4%
5,CC(=O)CC(=O)OC/C=C(/C)CCC=C(C)C,116%
6,Cc1ncc(C(=O)Nc2ccc(CN3CCN(C)CC3)c(C(F)(F)F)c2)cc1C#Cc1c(N)ncc2ccccc12,-48.3% (active)
7,Cc1ccc(C(=O)NN)cc1,99.5%
8,O=c1[nH]c(=S)[nH]c(O)c1/C=C1\C=Nc2ccccc21,4.02% (active)
9,OC(c1ccccc1)(c1ccccc1)C(F)(F)F,84.7%
10,COc1cc2ncnc(-n3ncc4cc(NC(=O)Nc5ccc(Cl)c(C)c5)ccc43)c2cc1OC,102%
11,CC(=O)N1N=C(c2ccc(Cl)cc2)CC1c1cn(-c2ccccc2)nc1-c1ccc([N+](=O)[O-])cc1 (stereo not given),105%
12,Cn1c2ccccc2c2ccccc21,92.5%
13,N#Cc1ccc(OCc2nc(N)nc(N)c2-c2ccc(Cl)c(Cl)c2)cc1,18.5%
14,COc1cccc2c1n([O-])c1cccc(OC)c1[n+]2=O,9.03% (active)
15,CC(=O)Nc1nc(C)c(C(=O)N/N=C/N2CCCCC2)s1,94.6%
16,Cc1c(O)c(N=Nc2ccc(C(=O)O)c(O)c2)c2ccccc2c1O,112%
17,CCOC(=O)CSSCC(=O)OCC,95.9%
18,C=C(C)[C@@H]1CC[C@]2(COC(=O)c3ccccc3C(=O)O)CC[C@]3(C)[C@H](CC[C@@H]4[C@@]5(C)CCCNC(C)(C)[C@@H]5CC[C@]43C)[C@@H]12,28.8%
19,CC(=O)c1ccc2c(c1)c1ccccc1n2C,70.6%
20,Cc1ncc(C(=O)Nc2ccc(CN3CCN(C)CC3)c(C(F)(F)F)c2)cc1C#Cc1cnc(NC2CC2)c2ncccc12,-43% (active)

row,SMILES,growth
1,CN1C(=O)C(=Cc2coc3ccc(Br)cc3c2=O)C(=O)N(C)C1=O,116%
2,COC(=O)c1cc(O)c2cc3c(cc2c1-c1cc(OC)c(OC)c(OC)c1)OCO3,8.87% (active)
3,COc1ccc(Cn2cc3c(c2-c2ccccc2)CCc2cnoc2-3)cc1N,18%
4,COc1cc(-c2nn(-c3ccc(NC(=O)c4ccc(Cl)c(Cl)c4)cc3)cc2-c2ccncc2)ccc1Cl,67.6%
5,CC1=C(C)C(=O)C(C(C)C2=C(C)C(=O)C(C)=C(C)C2=O)=C(C)C1=O,67.4%
6,CCCCCCNC(=O)Oc1ccc(/C(=C(/C)Cc2ccc(OC)cc2)c2ccc(OCCN3CCCCC3)cc2)cc1,72%
7,Cc1cc2cn3c4ccc(O)cc4nc(N)c3c2cc1C,11.5%
8,CC1=C[C@@H]2c3c(c(O)c(O)c4oc5cc(O)cc(O)c5c(=O)c34)[C@@H](c3cc(O)c(O)c4oc5cc(O)cc(O)c5c(=O)c34)[C@@H]2C(C)(C)C1,3.51% (active)
9,CCOc1ccc(/C=N/NC(=O)c2cccc3ccccc23)cc1OCC,84.1%
10,Oc1ccc(Br)cc1/C=N/NC(=S)NC12CC3CC(CC(C3)C1)C2,-21.1% (active)
11,COc1cccc(CNC(=O)c2cccc(C3CC(=O)c4c(cc(OC)c(OC)c4OC)O3)c2)c1 (stereo not given),13.3%
12,CCOc1ccccc1/C=N\N=C(N/N=C/c1ccccc1OCC)N/N=C/c1ccccc1OCC,16.7%
13,COc1ccc2nc3cc(Cl)ccc3c(NCCCNC(C)=O)c2c1,39%
14,COc1ccc2c(c1)cn1c3ccc(O)cc3[nH]c(=O)c21,18.5%
15,CC(=O)OCC1O[C@@H](OC(C)=O)[C@@H](NC(=O)NS(=O)(=O)c2ccccc2)C(OC(C)=O)[C@@H]1OC(C)=O (stereo not given in full),97%
16,Ic1ccc(SSc2ccc(I)cc2)cc1,17%
17,COc1cc2c(cc1OC)C(Cc1cc(OC)c(OC)cc1[N+](=O)[O-])=NCC2,88.3%
18,Cc1ccc(OCCn2ccc(=O)n(CCOc3ccc(Cl)cc3C(=O)c3cc(C)cc(C)c3)c2=O)cc1,25.7%
19,O=C(Nc1cccc(Cn2c(=O)[nH]c3ccc(Oc4ncccn4)cc3c2=O)c1)c1cc(Cl)cc(Cl)c1,77.9%
20,COc1ccc2c(c1)/C(=C/c1c(-c3cc(OC)c(OC)c(OC)c3)nc3sccn13)C(=O)N2,-43.3% (active)
